{"source": "PubChem BioAssay AID588493", "about": "(Sanford-Burnham Center for Chemical Genomics, 2011)", "note": "About 2,100 (0.58%) of roughly 360,000 compounds were called active. For the sample, actives were picked, then their nearest neighbours and some compounds at random. A number with no mark means an inactive call.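 How the source made its calls: active means inhibition at 20 µM, scaled to each plate's controls, above about 33% (limit read from the data); inactive means the rest.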"}
{"target": "26S proteasome non-ATPase regulatory subunit 14 (Homo sapiens) (UniProt O00487)", "sequence (O00487 whole entry, looked up)": "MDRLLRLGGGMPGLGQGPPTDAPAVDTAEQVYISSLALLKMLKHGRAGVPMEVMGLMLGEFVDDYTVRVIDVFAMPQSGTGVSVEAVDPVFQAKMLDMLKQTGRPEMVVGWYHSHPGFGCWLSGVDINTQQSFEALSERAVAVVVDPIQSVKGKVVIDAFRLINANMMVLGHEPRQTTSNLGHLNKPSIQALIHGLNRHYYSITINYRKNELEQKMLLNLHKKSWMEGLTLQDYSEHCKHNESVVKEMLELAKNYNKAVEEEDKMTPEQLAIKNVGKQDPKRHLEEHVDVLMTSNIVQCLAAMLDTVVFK", "assay": "inhibition of 26S proteasome subunit Rpn11 – biochemical, fluorescence polarization, uHTS, primary screen (AID 588493)", "details": "human 26S proteasome, Ub4-pepOG fluorescence polarization; at 20 µM; active compounds read high; 20S core pre-blocked with epoxomicin"}
{"compound": "CCOc1ccc(-c2c(C)n([O-])c3c([n+]2=O)CCCC3)cc1", "inhibition": "3%"}
{"compound": "CN(C)C(=O)c1ccc(NC(=O)c2ccccc2-c2ccccc2)cc1", "inhibition": "7%"}
{"compound": "O=C(O)C1C2C=CC(O2)C1C(=O)NCCc1cccc(Cl)c1", "note": "(stereo unspecified)", "inhibition": "1%"}
{"compound": "Oc1ccc(/C=N/Nc2nc(-c3ccccc3F)nc3ccccc23)c(O)c1", "inhibition": "43.1% (active)"}
{"compound": "CCOC(=O)c1cc(NC(=O)SCC(=O)O)c(C)nc1C", "inhibition": "1%"}
{"compound": "CC(C)CC(NC(=O)C1CCCN1C(=O)[C@@H](C)NC(=O)OCc1ccccc1)C(=O)NCC(N)=O", "note": "(stereo partly specified)", "inhibition": "-2.1%"}
{"compound": "COc1cccc(NC(=O)CC(c2ccc(OC(C)C)cc2)c2ccccc2OC)c1", "note": "(stereo unspecified)", "inhibition": "-1.6%"}
{"compound": "COc1ccc(NC(=O)Cn2nnc(C(=O)NCCc3ccc(OC)c(OC)c3)c2N)cc1", "inhibition": "7%"}
{"compound": "O=C(/C=C/c1cccs1)c1cc(Cl)ccc1OC(=O)N1CCOCC1", "inhibition": "1.7%"}
{"compound": "O=c1c2ccccc2ncn1CCc1ccncc1", "inhibition": "1.2%"}
{"compound": "O=C(COC(=O)COc1cccc(F)c1)NCC1CCCCC1", "inhibition": "-7.3%"}
{"compound": "Cc1cccc(-n2c(SCC(N)=O)nc3c(c2=O)C2(CCCCC2)Cc2ccccc2-3)c1", "inhibition": "14.6%"}
{"compound": "COc1ccc(-c2nc3n(c2Br)CCC3)cc1", "inhibition": "6.5%"}
{"compound": "COc1cc(OC)cc(C(=O)Nc2ncc3c(n2)CC(C)(C)CC3=O)c1", "inhibition": "1.2%"}
{"compound": "O=C(COCc1cc(-c2ccc3c(c2)OCO3)on1)N1CCN(c2cccc(Cl)c2)CC1", "inhibition": "6.1%"}
{"compound": "O=C(c1cccnc1)N(c1cc2sc(=O)oc2c2ccccc12)S(=O)(=O)c1ccccc1", "inhibition": "2.8%"}
{"compound": "O=C(CSc1cccc2cccnc12)N/N=C/c1cccnc1", "inhibition": "71.4% (active)"}
{"compound": "CCN1CCCC1CNC(=O)c1cc2cc(OC)c(OC)cc2[nH]1", "note": "(stereo unspecified)", "inhibition": "-10.4%"}
{"compound": "Cc1cc(C)nc(NC2=NCC(=O)N2c2ccc(Cl)cc2)n1", "inhibition": "4.1%"}
{"compound": "COC(=O)c1c(NC(=O)CCN2CCOCC2)sc2c1CCCC2", "inhibition": "6.6%"}
{"compound": "CC(=O)Nc1c2c(nn1-c1ccc(C)cc1C)CS(=O)C2", "note": "(stereo unspecified)", "inhibition": "1.3%"}
{"compound": "CCN(CC)C(=O)CSc1nc2ccccc2n1CC(=O)N1CCN(c2ccccc2OC)CC1", "inhibition": "34.8% (active)"}
{"compound": "Cc1ccc(S(=O)(=O)N2C[C@H]3C(=O)C[C@@H](c4cccc5ccccc45)N(S(=O)(=O)c4ccc(C)cc4)[C@H]3C[C@H]2c2ccc(Cl)cc2)cc1", "inhibition": "-1.4%"}
{"compound": "Cc1c(CCC(=O)N[C@@H](CC(C)C)C(=O)O)c(=O)oc2c(C)c3oc4c(c3cc12)CCCC4", "inhibition": "-8.5%"}
{"compound": "C=CCNC(=O)C1CC=CCC1C(=O)O", "note": "(stereo unspecified)", "inhibition": "3.6%"}
{"compound": "Cc1cc(OCC(=O)Nc2nccs2)c2c(C)c(C)c(=O)oc2c1", "inhibition": "61.1% (active)"}
{"compound": "O=C(CSc1nnc(-c2cccnc2)n1CCc1ccccc1)NCc1ccccc1", "inhibition": "-6.8%"}
{"compound": "COCc1c(C(=O)N/N=C\\c2cccnc2)nnn1-c1nonc1N", "inhibition": "-1.2%"}
{"compound": "O=c1cc(CN2CCCCCCC2)c2c(ccc3ccccc32)o1", "inhibition": "6.4%"}
{"compound": "O=C(OCC(=O)N1CCOCC1)c1ccc(N2CCOCC2)c([N+](=O)[O-])c1", "inhibition": "1.7%"}
{"compound": "CN1CCNC(=O)C1CC(=O)N1CC=C(c2ccc(F)cc2)CC1", "note": "(stereo unspecified)", "inhibition": "-2.3%"}
{"compound": "Cc1c(C=O)n(C)n(-c2ccccc2)c1=O", "inhibition": "8.1%"}
{"compound": "CCOc1ccc2oc(C(=O)N(CC)CC(=O)Nc3ccc(NC(C)=O)cc3)c(C)c2c1", "inhibition": "8.2%"}
{"compound": "CC(C)(C)NC(=O)NC(=O)CN1CCC(Cc2ccccc2)CC1", "inhibition": "2.6%"}
{"compound": "Cc1ccc2[nH]c(=O)c(COC(=O)c3ccccn3)cc2c1", "inhibition": "-5.9%"}
{"compound": "CC(C)S(=O)(=O)c1csc(NC(=O)Nc2ccc(Cl)cc2)c1Cl", "inhibition": "1.6%"}
{"compound": "Oc1c(CN2CCCC2)cc(COCc2ccccc2)c2cccnc12", "inhibition": "49.9% (active)"}
{"compound": "O=C1Nc2ccc(Br)cc2/C1=N/N=C/C1=C(N2CCOCC2)C(=C\\c2ccccc2)/CC1", "inhibition": "8%"}
{"compound": "COC(=O)c1ccc(C(NC(=O)OCc2ccccc2)/C(F)=C/[C@@H](C)C(=O)O)cc1", "note": "(stereo partly specified)", "inhibition": "-4.9%"}
{"compound": "Cc1c(-c2ccccc2)cn2c1-c1ccc(C)n1CC2", "inhibition": "44.5% (active)"}
{"compound": "COc1cc(OC)cc(C(=O)NCCCn2ccnc2)c1", "inhibition": "0.7%"}
{"compound": "C=CCn1c(SCC(=O)NC(=O)Cc2ccccc2)nc2ccccc2c1=O", "inhibition": "0.5%"}
{"compound": "O=C1N=C(N2CCc3ccccc3C2)S/C1=C\\c1ccc(O)cc1", "inhibition": "-9.2%"}
{"compound": "Cc1sc2nc(COC(=O)C(NC(=O)c3ccc(Cl)cc3Cl)C(C)C)[nH]c(=O)c2c1C", "note": "(stereo unspecified)", "inhibition": "56.9% (active)"}
{"compound": "Cc1cc(C)c(-c2csc(NC(=O)CCCc3nc4ccccc4c(=O)[nH]3)n2)c(C)c1", "inhibition": "8.9%"}
{"compound": "O=C(c1ccc(OC2CCN(C(=O)c3cccnc3)CC2)cc1)N1CCCCCC1", "inhibition": "-0.5%"}
{"compound": "O=C1c2ccccc2S(=O)(=O)c2cc(N3CCN(c4ccccn4)CC3)ccc21", "inhibition": "40.2%"}
{"compound": "CCOC(=O)CSc1nc2ccc(C)cc2n2cnnc12", "inhibition": "3.8%"}
{"compound": "COc1ccc(/C=C(\\C#N)C(=O)NCCCn2ccnc2)cc1", "inhibition": "-1.5%"}
{"compound": "CN(C)S(=O)(=O)c1ccc(C(=O)NCC2(N3CCOCC3)CCCCC2)cc1", "inhibition": "2.6%"}
{"compound": "C/C(=N/NS(=O)(=O)c1ccccc1)c1ccc(NC(=O)C(F)(F)F)cc1", "inhibition": "-2%"}
{"compound": "CCOc1cc(/C=C2\\SC(N3CCCCC3)=NC2=O)ccc1O", "inhibition": "46.9% (active)"}
{"compound": "CCCS(=O)(=O)N1CCCC(C(=O)NCc2ccco2)C1", "note": "(stereo unspecified)", "inhibition": "34.7% (active)"}
{"compound": "O=[N+]([O-])c1cc(S(=O)(=O)Nc2cccc(Cl)c2)ccc1N=Nc1c(O)[nH]c2ccccc12", "inhibition": "-18%"}
{"compound": "O=C(Nc1ccc(OCCO)cc1)c1csc([C@H]2C[C@H](O)[C@@H](CO)O2)n1", "inhibition": "0.7%"}
{"compound": "Cc1ccc(NC(=O)COc2ccc(/C=N\\NC(=O)c3cccnc3)cc2)cc1C", "inhibition": "91% (active)"}
